Measured values from the supplement of paper PMC8728848.
This is one part of a sample in which the strongest signals are shown more often than they occur.

How the values were obtained:
Test in all cases: glycan array binding signal (z-score within array); higher = stronger binding
Conditions in all cases: glycan notation: IUPAC condensed, linker removed
[1] = target: Fuc(a1-2)Gal(b1-3)GalNAc(a1-3)[Fuc(a1-2)]Gal(b1-4)Glc
How it was run: (§1)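 Arrays were curated from the Consortium for Functional Glycomics database, 3228 in total, and kept only where the protein sequence was available. Binding is expressed as a within-array Z-score. This score was averaged across arrays of the same protein sequence at different concentrations or buffers and across linkers, and negative values can be read as non-binding.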

[2] = target: Fuc(a1-2)Gal(b1-3)GlcNAc(b1-3)GalNAc
How it was run: as §1

[3] = target: Fuc(a1-2)Gal(b1-4)GlcNAc(b1-2)Man(a1-3)[Fuc(a1-2)Gal(b1-4)GlcNAc(b1-2)Man(a1-6)]Man(b1-4)GlcNAc(b1-4)[Fuc(a1-6)]GlcNAc
How it was run: as §1

[4] = target: Fuc(a1-2)Gal(b1-4)GlcNAc6S
How it was run: as §1

[5] = target: Fuc(a1-2)[Gal(a1-3)]Gal(b1-3)GalNAc(b1-3)Gal(a1-4)Gal(b1-4)Glc
How it was run: as §1

[6] = target: Fuc(a1-2)[Gal(a1-3)]Gal(b1-3)GlcNAc(b1-6)GalNAc
How it was run: as §1

[7] = target: Fuc(a1-2)[Gal(a1-3)]Gal(b1-4)GlcNAc(b1-2)Man(a1-3)[Fuc(a1-2)[Gal(a1-3)]Gal(b1-4)GlcNAc(b1-2)Man(a1-6)]Man(b1-4)GlcNAc(b1-4)GlcNAc
How it was run: as §1

[8] = target: Fuc(a1-2)[Gal(a1-3)]Gal(b1-4)GlcNAc(b1-6)GalNAc
How it was run: as §1

[9] = target: Fuc(a1-2)[GalNAc(a1-3)]Gal(b1-3)GlcNAc
How it was run: as §1

[10] = target: Fuc(a1-2)[GalNAc(a1-3)]Gal(b1-4)GlcNAc(b1-2)Man(a1-3)[Fuc(a1-2)[GalNAc(a1-3)]Gal(b1-4)GlcNAc(b1-2)Man(a1-6)]Man(b1-4)GlcNAc(b1-4)GlcNAc
How it was run: as §1

[11] = target: Fuc(a1-2)[GalNAc(a1-3)]Gal(b1-4)[Fuc(a1-3)]GlcNAc(b1-3)GalNAc
How it was run: as §1

Fuc(a1-3)GlcNAc = target: Fuc(a1-3)GlcNAc
How it was run: as §1

[12] = target: Fuc(a1-3)[Gal(b1-4)]GlcNAc(b1-4)Gal(b1-4)[Fuc(a1-3)]GlcNAc
How it was run: as §1

[13] = target: Fuc(a1-3)[Gal(b1-4)]GlcNAc(b1-6)[Gal(b1-3)GlcNAc(b1-3)]Gal(b1-4)Glc
How it was run: as §1

Gal(a1-4)Gal(b1-4)GlcNAc = target: Gal(a1-4)Gal(b1-4)GlcNAc
How it was run: as §1

[14] = target: Gal(b1-3)Gal(b1-4)GlcNAc(b1-2)Man(a1-3)[Gal(b1-3)Gal(b1-4)GlcNAc(b1-2)Man(a1-6)]Man(b1-4)GlcNAc(b1-4)GlcNAc
How it was run: as §1

[15] = target: Gal(b1-3)GlcNAc(b1-3)Gal(b1-4)GlcNAc(b1-2)Man(a1-3)[Gal(b1-3)GlcNAc(b1-3)Gal(b1-4)GlcNAc(b1-2)Man(a1-6)]Man(b1-4)GlcNAc(b1-4)GlcNAc
How it was run: as §1

[16] = target: Gal(b1-3)[Fuc(a1-4)]GlcNAc(b1-6)GalNAc
How it was run: as §1

[17] = target: Gal(b1-3)[Neu5Ac(a2-6)]GalNAc
How it was run: as §1

[18] = target: Gal(b1-4)GlcNAc(b1-2)Man(a1-3)[Gal(b1-4)GlcNAc(b1-2)Man(a1-6)]Man(b1-4)GlcNAc(b1-4)GlcNAc
How it was run: as §1

[19] = target: Gal(b1-4)GlcNAc(b1-2)Man(a1-3)[Gal(b1-4)GlcNAc(b1-2)Man(a1-6)][Gal(b1-4)GlcNAc(b1-4)]Man(b1-4)GlcNAc(b1-4)[Fuc(a1-6)]GlcNAc
How it was run: as §1

[20] = target: Gal(b1-4)GlcNAc(b1-2)Man(a1-6)[Man(a1-3)]Man(b1-4)GlcNAc(b1-4)GlcNAc
How it was run: as §1

[21] = target: Gal(b1-4)GlcNAc(b1-2)[Gal(b1-4)GlcNAc(b1-4)]Man(a1-3)[Gal(b1-4)GlcNAc(b1-2)[Gal(b1-4)GlcNAc(b1-6)]Man(a1-6)]Man(b1-4)GlcNAc(b1-4)GlcNAc
How it was run: as §1

[22] = target: Gal(b1-4)GlcNAc(b1-2)[Gal(b1-4)GlcNAc(b1-6)]Man(a1-6)[GlcNAc(b1-4)][Gal(b1-4)GlcNAc(b1-2)Man(a1-3)]Man(b1-4)GlcNAc(b1-4)GlcNAc
How it was run: as §1

[23] = target: Gal(b1-4)GlcNAc(b1-3)Gal(b1-4)GlcNAc(b1-3)Gal(b1-4)GlcNAc(b1-3)Gal(b1-4)GlcNAc(b1-2)[Gal(b1-4)GlcNAc(b1-3)Gal(b1-4)GlcNAc(b1-3)Gal(b1-4)GlcNAc(b1-3)Gal(b1-4)GlcNAc(b1-6)]Man(a1-6)[Gal(b1-4)GlcNAc(b1-3)Gal(b1-4)GlcNAc(b1-3)Gal(b1-4)GlcNAc(b1-3)Gal(b1-4)GlcNAc(b1-2)Man(a1-3)]Man(b1-4)GlcNAc(b1-4)[Fuc(a1-6)]GlcNAc
How it was run: as §1

[24] = target: Gal(b1-4)GlcNAc(b1-3)Gal(b1-4)GlcNAc(b1-3)Gal(b1-4)GlcNAc(b1-3)Gal(b1-4)GlcNAc(b1-3)Gal(b1-4)GlcNAc(b1-2)Man(a1-3)[Gal(b1-4)GlcNAc(b1-3)Gal(b1-4)GlcNAc(b1-3)Gal(b1-4)GlcNAc(b1-3)Gal(b1-4)GlcNAc(b1-3)Gal(b1-4)GlcNAc(b1-2)Man(a1-6)]Man(b1-4)GlcNAc(b1-4)GlcNAc
How it was run: as §1

[25] = target: Gal(b1-4)GlcNAc(b1-3)Gal(b1-4)GlcNAc(b1-3)Gal(b1-4)GlcNAc(b1-3)Gal(b1-4)GlcNAc(b1-3)Gal(b1-4)GlcNAc(b1-2)Man(a1-3)[Gal(b1-4)GlcNAc(b1-3)Gal(b1-4)GlcNAc(b1-3)Gal(b1-4)GlcNAc(b1-3)Gal(b1-4)GlcNAc(b1-3)Gal(b1-4)GlcNAc(b1-2)Man(a1-6)]Man(b1-4)GlcNAc(b1-4)[Fuc(a1-6)]GlcNAc
How it was run: as §1

B1: Gal 9 (Homo sapiens), O00182 (protein)
chain: MAFSGSQAPYLSPAVPFSGTIQGGLQDGLQITVNGTVLSSSGTRFAVNFQTGFSGNDIAFHFNPRFEDGGYVVCNTRQNGSWGPEERKTHMPFQKGMPFDLCFLVQSSDFKVMVNGILFVQYFHRVPFHRVDTISVNGSVQLSYISFQNPRTVPVQPAFSTVPFSQPVCFPPRPRGRRQKPPGVWPANPAPITQTVIHTVQSAPGQMFSTPAIPPMMYPHPAYPMPFITTILGGLYPSKSILLSGTVLPSAQRFHINLCSGNHIAFHLNPRFDENAVVRNTQIDNSWGSEERSLPRKMPFVRGQSFSVWILCEAHCLKVAVDGQHLFEYYHRLRNLPTINRLEVGGDIQLTHVQT
glycan array binding signal (z-score) [1]: -0.317
glycan array binding signal (z-score) [2]: -0.3
glycan array binding signal (z-score) [3]: -0.322
glycan array binding signal (z-score) [4]: 0.06
glycan array binding signal (z-score) [5]: -0.307
glycan array binding signal (z-score) [6]: -0.233
glycan array binding signal (z-score) [7]: 0.9
glycan array binding signal (z-score) [8]: -0.307
glycan array binding signal (z-score) [9]: 0.055
glycan array binding signal (z-score) [10]: 4.39
glycan array binding signal (z-score) [11]: -0.288
glycan array binding signal (z-score) (Fuc(a1-3)GlcNAc): -0.32
glycan array binding signal (z-score) [12]: -0.303
glycan array binding signal (z-score) [13]: -0.236
glycan array binding signal (z-score) (Gal(a1-4)Gal(b1-4)GlcNAc): -0.299
glycan array binding signal (z-score) [14]: 6
glycan array binding signal (z-score) [15]: 4.53
glycan array binding signal (z-score) [16]: -0.282
glycan array binding signal (z-score) [17]: -0.315
glycan array binding signal (z-score) [18]: 2.94
glycan array binding signal (z-score) [19]: -0.269
glycan array binding signal (z-score) [20]: 0.09
glycan array binding signal (z-score) [21]: 4.71
glycan array binding signal (z-score) [22]: 3.87
glycan array binding signal (z-score) [23]: 9.56
glycan array binding signal (z-score) [24]: 4.95
glycan array binding signal (z-score) [25]: 4.2
